# Assay results taken from PubChem BioAssay AID1053143 (Broad Institute, 2014).
# Out of some 3,400 compounds screened, about 120 (3.5%) were called active. No rule for the calls is given here. These entries were drawn from the full list. Results with a measured potency or affinity are listed apart.
# Test: viability loss in HepG2 hepatoma cells – cell-based, ATP luminescence, cherry-pick, activator set 2, cytotoxicity control, dose response (AID 1053143)
# Details: CellTiter-Glo ATP luminescence, 72 h; series mostly up to 26 µM; activity change, negative = cytotoxicity: at the top concentration
row,SMILES,"activity change, negative = cytotoxicity"
1,COc1cc(Cl)ccc1OCc1cc(C(=O)NC(C)Cc2cnccn2)no1 (stereo not drawn),-13.1% (inactive)
2,Cc1ccc(NC(=O)Nc2cccc(C)n2)c(C)c1,-16.3% (inactive)
3,Oc1cccc(Nc2nc(O)c(/C=C3\C=Nc4ccccc43)s2)c1,-8.74% (inactive)
4,COc1ccc(-c2csc(N(CC3CCCO3)C(=O)c3ccc(C)cc3)n2)cc1 (stereo not drawn),-14.5% (inactive)
5,CC(C)CN1CCC(=O)N(CCSc2ccccc2)CC1,-0.298% (inactive)
6,Clc1ccc(/C=N/Nc2ccccn2)cc1,3.24% [at 12 µM] (inactive)
7,O=[N+]([O-])c1ccc(NN=Cc2ccc(O)cc2)nc1,2.51% (inactive)
8,COC(=O)c1sc(-c2ccc(C(C)(C)C)cc2)cc1NC(=O)c1ccccc1C(=O)O,-0.287% (inactive)
9,COc1ccc(N2CCN(c3ccc(NC(=O)/C=C\C(=O)O)cc3)CC2)cc1,-5.11% (inactive)
10,CC1CCC(C(C)C)C(=O)/C1=C/c1ccc(N)cc1 (stereo not drawn),-13.4% (inactive)
11,Cn1c(=NN=Cc2ccccc2OCCO)sc2ccccc21,-17.3% (inactive)
12,COc1ccc(-c2cn(Cc3ccc(C(N)=O)cc3)c(-c3ccncc3)n2)cc1,-26.3% (inactive)
13,COc1ncccc1-c1nnn(-c2ccccc2)n1,-15.1% (inactive)
14,COc1ncccc1-c1nnn(-c2ccc(C)cc2)n1,-28.8% (inactive)
15,CCCCn1c(SCC2CCCCO2)nc2cc(S(N)(=O)=O)ccc21 (stereo not drawn),-22.6% (inactive)
16,O=C(Cn1nnc2ccccc21)c1ccc(Cl)cc1,-7.73% (inactive)
17,c1ccc(-n2ncc3c(NCCN4CCOCC4)ncnc32)cc1,-15.4% (inactive)
18,Cn1c(=O)c(C(=O)NCC2CCCO2)c(O)c2ccccc21 (stereo not drawn),-4.84% (inactive)
19,COc1ccccc1C(=O)Nc1nnc(SCC(=O)NCC2CCCO2)s1 (stereo not drawn),-5.08% (inactive)
20,CC1(c2ccccn2)Nc2ccccc2-c2nc3ccccc3n21 (stereo not drawn),-6.75% (inactive)
21,NC(=O)c1ccccc1NC(=O)/C=C/c1ccccc1,14% (inactive)
22,O=C(Nc1nccs1)c1ccc(-c2ccc(F)cc2)o1,-7.12% (inactive)
23,COC(=O)c1c(NC(=O)c2ccc(C)o2)sc2c1CCCCC2,19.4% (inactive)
24,Cc1ccc(C(=O)Nc2nc3c(s2)CCCC3)o1,-19.8% (inactive)
25,Cc1cccc(Cc2cnc(NC(=O)c3ccc(C)o3)s2)c1,-22.4% (inactive)
26,CCCCN(C(=O)Cc1cccs1)c1nnc(-c2cccnc2)s1,1.27% (inactive)

row,SMILES,"activity change, negative = cytotoxicity"
1,O=C(NCCc1ccc(Cl)cc1)c1ccc2c(c1)OCO2,-4.91% (inactive)
2,Cc1cccc(OCC(=O)Nc2nccs2)c1C,-2.78% (inactive)
3,CC(C)(C)NC(=O)Nc1ccc(Br)cc1,-21.4% (inactive)
4,O=C1c2ccncc2C(=O)N1CNc1ccc(Cl)cc1,-11.6% (inactive)
5,O=C(Cc1nc2ccccc2[nH]c1=O)c1ccc(Cl)cc1,15.3% (inactive)
6,O=C(O)c1ccc(/C=C(\c2nc3ccccc3[nH]2)c2nc3ccccc3s2)cc1,12.7% (inactive)
7,CCc1cc(C(=O)COc2ccc(F)cc2)c(O)cc1O,-6.69% (inactive)
8,CC1(C)Cc2c(c(N3CCOCC3)nc3sc(C(=O)Nc4ccccc4)c(N)c23)CO1,-10.1% (inactive)
9,CN(C)c1ccnc2sc(C(=O)c3ccccc3)c(N)c12,-10.8% (inactive)
10,CCCCN1CCc2c([nH]c3ccc(C)cc23)C1=O,-7.17% (inactive)
11,O=C1CCC(c2ccccc2)c2ccccc21 (stereo not drawn),-5.58% (inactive)
12,Cn1ccc(NC(=O)c2ccc(Cl)cc2Cl)n1,9.45% (inactive)
13,O=C(Nc1ccc2ccccc2c1)c1ccc(Cl)cc1Cl,-13% (inactive)
14,O=C(NCCO)c1ccc2c3n(nc2c1)-c1ccc(Cl)cc1CO3,-13.4% (inactive)
15,CN(C)CCN1C(=O)C(=O)/C(=C(/O)c2ccc3c(c2)OCCO3)C1c1ccccn1 (stereo not drawn),-7.51% (inactive)
16,COc1cccc(/C=C/C(=O)NNC(=O)c2ccccc2)c1OC,-12.3% (inactive)
17,CSc1nc(Cl)cc(Nc2ccc(O)cc2)n1,-0.166% (inactive)
18,Cc1cccc(C(=O)OCC(=O)c2c(C)[nH]c3ccccc23)c1O,0.746% (inactive)
19,Cc1cccc(NC(=O)c2c(O)c3ccccc3[nH]c2=O)c1,-15.7% (inactive)
20,Nn1c(SCc2c(F)cccc2F)nnc1-c1ccccn1,-0.861% (inactive)
21,O=C(Nc1ccc(NC(=O)c2cccs2)cc1Cl)c1ccco1,12.9% (inactive)
22,CCC(=O)Nc1ccc(NC(=O)c2ccco2)c(OC)c1,67.7% (inactive)
23,Cc1cccc(NC(=O)c2ccccn2)c1C,5.79% (inactive)
24,CC1(O)C(c2ccccc2)=Nc2ccccc21 (stereo not drawn),-24.2% (inactive)
25,O=C(c1cc(COc2c(F)cccc2F)on1)N1C[C@H]2CC[C@H]1C2,-1.5% (inactive)
26,Cc1ccc(-n2nc3ccc(N)cc3n2)cc1C,-0.701% (inactive)

row,SMILES,"activity change, negative = cytotoxicity"
1,CC(C)c1ccc(-n2nc3ccc(N)cc3n2)cc1,-17.6% (inactive)
2,CC(=O)c1ccc2c(c1)Cc1cc(C(C)=O)ccc1-2,-12.1% (inactive)
3,CC1CCc2sc(C(=O)NC3CCCCC3)cc2C1 (stereo not drawn),-10.7% (inactive)
4,C=CCn1cc(/C=N/Nc2nc3ccccc3[nH]2)c2ccccc21,-43.7% (inactive)
5,Fc1ccccc1-c1ccc(/C=N/Nc2nc3ccccc3[nH]2)o1,-16.3% (inactive)
6,Cc1ccsc1/C=N/Nc1nc2ccccc2[nH]1,-6.65% (inactive)
7,C(=N\Nc1nc2ccccc2[nH]1)/c1ccc2c(c1)OCCO2,-13.2% [at 12 µM] (inactive)
8,Cc1ccc(/C=N/Nc2nc3ccccc3[nH]2)s1,-17.2% (inactive)
9,C(=N\Nc1nc2ccccc2[nH]1)/c1cccs1,1.51% (inactive)
10,Clc1nc2ccccc2cc1/C=N/Nc1nc2ccccc2[nH]1,-7.1% (inactive)
11,C(=C\c1ccccc1)/C=N/Nc1nc2ccccc2[nH]1,-9.79% (inactive)
12,O=C(COC(=O)CC1CCCC1)Nc1cc2c(cc1Cl)C(=O)c1ccccc1C2=O,-25.4% (inactive)
13,O=C(O)CC1=C(Nc2ccccc2)C(=O)N(c2ccccc2)C1c1ccc(Br)cc1 (stereo not drawn),21.9% (inactive)
14,COC(=O)C(C)N1C(=O)S/C(=C/c2cc(C)n(-c3ccccn3)c2C)C1=O (stereo not drawn),-4.21% (inactive)
15,Cc1cccc(-n2ncc3c(NCCCO)ncnc32)c1,4.41% (inactive)
16,O=C(CCNC(=O)c1ccc(Br)cc1)Nc1ccc(S(=O)(=O)N2CCOCC2)cc1,-8.39% (inactive)
17,C=CCc1c(C)nc2cc(-c3ccccc3)[nH]n2c1=O,-7.02% (inactive)
18,Cc1ccc2oc(C(=O)N(C)Cc3ccon3)c(C)c2c1,-6.74% (inactive)
19,C(/C=C/c1ccccn1)=C\c1ccccc1,-22.6% (inactive)
20,COc1ccc2cc3cc(C(=O)N4CCCC(C)C4)oc3nc2c1 (stereo not drawn),-14% (inactive)
21,Cn1c(NC(=O)c2ccccc2F)c(-c2cccs2)c(=O)c2ccccc21,-4.75% (inactive)
22,COc1ccc(N=NC2=C(O)CC(C)(C)CC2=O)cc1,-13.4% (inactive)
23,CCC(=O)Nc1cc(C(=O)OCC(=O)c2ccccc2Cl)ccc1C,-11.1% (inactive)
24,CCC(=O)Nc1ccc2nn(-c3ccc(F)cc3)nc2c1,-11.6% (inactive)
25,Cc1cc2nn(-c3ccccc3)nc2cc1NC(=O)c1cccs1,-10.6% (inactive)
26,CC(=O)Nc1cccc(-n2nnc(SCC(=O)c3ccccc3)n2)c1,-12.8% (inactive)
